Screens deposited in PubChem BioAssay by National Center for Advancing Translational Sciences (NCATS).
Shown are actives, neighbours in structure and some others; about 1.4% of the full set was active somewhere.
HTT cytoprotect: Huntington cell model cytoprotection by ATP luminescence. PC12 HTT-Q103 induced, cytoprotection, ATP luminescence, 40 h. Potency, µM (doses to about 56.4 µM), without a hit: cytoprotection (ATP increase), hits mostly activators. 230,000 tested, 0.14% active; note: % of control where 0% means no effect; nearly all actives have a fitted effect of over 45% in size
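Quantitative HTS on tebufenozide-induced (100 nM) PC12 cells expressing HTTQ103 exon 1–GFP; compounds tested as a concentration series; survival measured via cellular ATP.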
ERK EGF block: inhibitors of EGF-stimulated ERK signaling pathway; HEK293-V1b, EGF-stimulated phospho-ERK AlphaScreen; Potency, µM (titrated, usually from 11.5 µM), for the others: at the top dose activity change, negative = inhibition, hits mostly inhibitors; 130,000 tested, 0.41% active;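 note: plate controls were stimulated vehicle wells for no effect and unstimulated vehicle basal for full effect; nearly all actives have a fitted effect of over 55% in size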
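In this qHTS, HEK293 cells with stable type-1 vasopressin (V1b) receptor were exposed to compound at 37C for 30 min, stimulated 5 min with EGF at 25 nM, lysed, and probed for phospho-ERK by AlphaScreen.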
HttQ103 aggreg: inhibitors of mutant huntingtin aggregate formation in PC12 cells | PC12 HttQ103-GFP aggregates, Acumen cytometry, 40 h | Potency, µM (series often up to 46.1 µM), for the others: at the top dose activity change, negative = inhibition, most hits filed as inhibitors | 220,000 tested, 1.1% active | AID 1688; note: % is set by controls: 0 for no effect and ±100 for the full control effect; nearly all actives have a fitted effect of over 60% in size
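Read-out: GFP aggregate count by laser scanning cytometer (488 nm excitation, 500-530 nm emission, 1–25 µm objects >6 SD above background). Cells: PC12, inducible HTTex1-Q103-GFP, 100 nM tebufenozide; compounds titrated.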
The depositor's hits bear a star; ? = inconclusive; · = no result given; ! = repeats disagree; [ ] = remark or other dose. Calls come from the whole dose curve; as a rule, active = well fitted curve in the direction sought with a large enough effect; inconclusive = small, poorly fitted or top-dose-only effect, or another doubt; inactive = no such curve, though single readings can be large; an effect the other way counts as inactive or inconclusive. Potency is the fitted concentration of half-maximal effect.

SMILES | HTT cytoprotect | ERK EGF block | HttQ103 aggreg
Cc1occc1C(=O)N1CCN(c2ccccc2)CC1 | · | 5% | -4%
COC(=O)CC1C(C)(C)C(OC(C)=O)C2CC3C4CC(=O)OC(c5ccoc5)[C@]4(C)CCC3[C@@]1(C)C2=O (some centres not stated) | ? | 6% | ·
O=C(CNC(=O)c1ccccc1Cl)N/N=C/c1ccc([N+](=O)[O-])s1 | 14%[10 µM] | 5% | 11µM*
CC[N+](C)(CC)CCN1C(=O)c2ccccc2S1(=O)=O | 0%[10 µM] | · | ·
C(=N\N1CCN(Cc2ccccc2)CC1)/c1ccccc1 | 15%[10 µM] | 10%[57.5 µM] | 3%[9.22 µM]
Cn1c(CSc2ncccn2)nnc1SCC(=O)N1CCCCC1 | -8%[10 µM] | · | -1%
O=C1c2ccccc2C(=O)c2c1ccc1c(=O)n(-c3ccccc3)[nH]c21 | 2%[10 µM] | 1% | -21%
CC1CCCC(C)N1/N=C/C=C/c1ccccc1[N+](=O)[O-] (configuration not stated) | 10%[10 µM] | 20µM* | 9%
COc1ccc(Cl)cc1CN1CCOCC1 | -11%[10 µM] | -2%[57.5 µM] | -7%[9.22 µM]
CCc1cc(C(=O)NNC(=S)NC(C)c2ccccc2)cs1 (configuration not stated) | 12% | · | 18µM*
CC1(C)CC(=O)C=C(NNC(=O)c2ccccc2O)C1 | -109% | · | 2%
Nc1ncnc2c1nc(-c1ccccc1)n2[C@H]1O[C@@H](CO)[C@@H](O)[C@H]1O | -7%[10 µM] | · | ·
Cc1ccccc1NC(=O)CNC(=O)c1ccc(C(F)(F)F)cc1 | 15%[10 µM] | -6% | 6%
O=C1CC(Sc2nnc(-c3ccccc3O)o2)C(=O)N1c1ccccc1 (configuration not stated) | -59% | · | ?
COc1ccc(-n2nc([N+](=O)[O-])c(=NCCc3ccc(C)cc3)n2O)cc1 | -43% | ? | -11%
O=C(COc1ccc([N+](=O)[O-])cc1)NCc1cccnc1 | 28%[10 µM] | 3% | 8%
CCCCCCOc1ccc(N2C(=O)CC(S/C(N)=N/N=C(\C)c3cccs3)C2=O)cc1 (configuration not stated) | 0.79µM* | · | -1%
CCNc1ncc2nc(-c3ccccc3)c(=O)n(CCOC)c2n1 | -4% | · | ·
CN(C)CCn1c(C(=O)Nc2ccccc2)cc2ccccc21 | 38% | · | 3.2µM*
CNC(=O)[C@H]1O[C@@H](n2cnc3c(N)ncnc32)[C@H](O)[C@H]1O | · | 10% | ·
CC(=O)OC1CC2C(C)(C)C(O)CC[C@@]2(C)C2CC[C@@]3(C)C(c4ccoc4)OC(=O)C4OC43[C@]12C (some centres not stated) | · | 23% | ·
O=C(c1ccco1)N1CCC[C@@]2(CCN(c3cccc(-c4ccccc4)c3)C2)C1 | 4% | 8% | ·
CCC(C)NC(=S)N1CCN(Cc2ccccc2)CC1 (configuration not stated) | · | -11% | 0.56µM*
CCCN(CCC)C1=CC(=[N+]2CCCC2)CC(C)(C)C1 | 34%[0.074 µM] | -2% | 11µM*
COc1ccccc1C(=O)N1CCN(Cc2ccc3c(c2)OCO3)CC1 | 3%[10 µM] | 2% | 2.8µM*
SMILES | HTT cytoprotect | ERK EGF block | HttQ103 aggreg
c1ccc(C(CCN2CC3CCC(CC3)C2)c2ccccc2)cc1 | -6%[10 µM] | · | ·
COc1cccc(Nc2ncnc3c2cnn3C)c1 | -22% | · | 3%
C#CCOCCOCCOCCNc1nc(N2CCN(C(=O)[C@H]([C@@H](C)CC)n3cc([C@@H](N)CO)nn3)CC2)nc(N2CCN(C(=O)[C@H](Cc3cc4ccccc4[nH]3)n3cc([C@@H](N)Cc4ccc(O)cc4)nn3)CC2)n1 | -14%[10 µM] | -12%[57.5 µM] | 36%[9.22 µM]
CCNC(=O)[C@@H]1CCCN1C(=O)[C@H](CCCN=C(N)N)NC(=O)[C@H](CC(C)C)NC(=O)[C@@H](Cc1c[nH]c2ccccc12)NC(=O)[C@H](Cc1ccc(O)cc1)NC(=O)[C@H](CO)NC(=O)[C@H](Cc1c[nH]c2ccccc12)NC(=O)[C@H](Cc1cnc[nH]1)NC(=O)[C@@H]1CCC(=O)N1 | -99% | · | 7.9µM*
CC(C)(C)n1nnnc1C(c1cccs1)N(Cc1ccccc1)Cc1cccnc1 (configuration not stated) | 25%[10 µM] | · | -2%
Cc1c(NC(=O)c2ccco2)cccc1-c1nc2cccnc2s1 | -17%[10 µM] | · | 10µM*
CN(C)C(=O)OC1=C(c2ccccc2)Sc2ccccc2-n2cccc21 | -55% | · | ·
COc1cccc([C@@H]2Oc3ccc(Br)cc3C[C@H]2OC(=O)NCCc2ccc(OC)c(OC)c2)c1 | -35% | 9% | ·
COc1cccc(-n2nnc3c(=O)n(Cc4cccc(F)c4)cnc32)c1 | -6% | · | -8%[9.22 µM]
Clc1ccccc1-c1nccc(-n2ccnc2)n1 | -19% | 26% | ·
Cc1cccc(NS(=O)(=O)c2ccc(C3CCCCC3)cc2)c1 | -57% | · | 11µM*
c1ccc(-n2nnnc2Sc2ncnc3sc4c(c23)CCCC4)cc1 | · | 0% | ?
O=C(Nc1ccc([N+](=O)[O-])cc1)Nc1ccc(OC(F)F)c(Cl)c1 | · | -5% | 11µM*
CCCCCCCn1c2c(c(=N)c3c1CCC3)CCCC2 | · | 7% | ·
